From PubChem BioAssay
Most compounds without a hit are left out; they make up all but 4.6% or so of the library.
TRHR agonist: activates the human TRH receptor | P34981 | TRHR cells, calcium flux fluo-8, FDSS agonist mode | activation, % at 2 µM | 360,000 tested, 0.18% active; also: 0% is about no effect
Target sequence (P34981 whole entry, looked up): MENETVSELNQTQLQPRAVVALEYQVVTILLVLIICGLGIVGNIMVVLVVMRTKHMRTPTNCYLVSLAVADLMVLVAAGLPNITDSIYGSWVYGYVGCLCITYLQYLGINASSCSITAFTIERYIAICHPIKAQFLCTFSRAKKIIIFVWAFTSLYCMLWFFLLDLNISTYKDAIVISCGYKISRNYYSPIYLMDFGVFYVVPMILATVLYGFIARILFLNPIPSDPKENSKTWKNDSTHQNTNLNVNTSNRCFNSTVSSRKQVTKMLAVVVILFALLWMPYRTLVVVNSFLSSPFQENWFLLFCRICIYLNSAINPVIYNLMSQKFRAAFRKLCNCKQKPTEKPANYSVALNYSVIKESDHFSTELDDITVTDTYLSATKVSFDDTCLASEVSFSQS
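Read-out: compound-evoked intracellular calcium rise in TRHR cells, fluo-8 dye, kinetic FDSS fluorescence at 1 s/cycle following a 10-cycle baseline. Cells cultured overnight before dye loading (30 min–1.5 h, RT).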
D1 ag: agonists of human D1 dopamine receptor | HEK293 T-REx D1 cells, calcium flux, agonist mode | activation, % at 2 µM | 360,000 tested, 1% active | P21728; also: 0% is about no effect
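Inducible HEK293 T-REx D1 cells, force-coupled to calcium signalling, were plated at 4000 cells/well with tetracycline and held overnight at 30 C. After no-wash calcium dye loading, compound-evoked calcium rise over 180 s flagged agonists.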
TRHR PAM: TRH receptor (human) allosteric enhancement; P34981; TRHR cells, fluo-8 calcium fluorescence, EC20 TRH enhancement; enhancement, % at 2 µM; 360,000 tested, 0.66% active; AID 493056; in the data active = enhancement above about 30%; also: 0% is about no effect
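Enhancer read-out: after compound pinning and an initial kinetic agonist-mode read, an EC20 of TRH (10 nM final) was injected and fluo-8 calcium signal (Ex 480/Em 530) followed at 1 s/cycle for 100 cycles in TRHR-expressing cells.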
D1 PAM: enhances dopamine response at the human D1 receptor. P21728. potentiation, % at 10 µM. AID 504651. HEK293 TREx D1 cells, calcium flux, dopamine EC20 potentiation. 360,000 tested, 0.036% active; in the data active = potentiation above about 30%; also: 0% is about no effect
D1 antagonist: antagonists of human D1 dopamine receptor; P21728; HEK293 TREx D1 cells, calcium flux, dopamine EC80; active compounds read low; activity change, negative = inhibition, % at 10 µM; 360,000 tested, 3.2% active; in the data active = activity change below about -30%; also: % is scaled to controls: 0 for no effect and ±100 for the full control effect
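Cells carrying a force-coupled, tetracycline-inducible human D1 receptor report calcium flux. Each well gets a 10 s baseline, compound with 180 s monitoring, then an EC80 dopamine stimulus with a second 180 s kinetic read.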
Active calls of the source: *; . = no result given; ! = repeats disagree. Rule as the data show it, unless noted: active = activation above about 30%; inactive = the rest.

SMILES	TRHR agonist	D1 ag	TRHR PAM	D1 PAM	D1 antagonist
COc1cc(C2c3c(-c4c(C)cc(C)cc4O)n[nH]c3C(=O)N2CCCOC(C)C)cc(OC)c1OC (stereo not given)	-1	0	-3	4	2
COc1ccccc1CNC(=O)Cn1ncc2c(C)n(Cc3ccccc3Cl)c(C)c2c1=O	-1	2	1	-2	-4
COc1cccc(C2=NOC(C(=O)Nc3ccc4c(c3)OCO4)C2)c1 (stereo not given)	3	8	3	9	-16
Cc1cccc(COc2ccc(-c3cc(C(F)(F)F)n4nc(C)cc4n3)cc2)c1	1	-1	-7	1	9
CC(C)CNC(=S)N1CCN(c2nc(-c3ccc(Cl)cc3)cs2)CC1	1	-2	-1	-10	-30*
COc1cccc(CNC(=O)C2CCN(S(=O)(=O)c3cnc[nH]3)CC2)c1	0	5	-3	-1	-39*
O=C(CCC(=O)OCC(=O)c1ccccc1)Nc1cccc(Cl)c1	-1	6	9	-6	-2
CC(C)c1ccc(NC(=O)c2cnc3sc(N4CCCC4)nn3c2=O)cc1	0	17	-4	-3	-30
CC(CCOS(N)(=O)=O)c1ccccc1 (stereo not given)	0	2	-5	5	6
O=C(Cc1csc(-c2ccc(F)cc2)n1)Nc1cccc(S(=O)(=O)NC2=NCCC2)c1	0	1	8	-15	-30*
COCCNC(=O)c1cc2c(s1)-c1ccc(Cl)cc1SC2	0	4	7	-9	-92*
Cc1cc(O)c(C(c2cccc(F)c2)N2CCC(C)CC2)c(=O)n1Cc1ccco1 (stereo not given)	0	2	-2	-1	-6
Cc1nc2ccc(S(=O)(=O)N(C)CC(=O)Nc3ccc(Br)c(C)c3)cc2s1	-1	9	3	1	-40*
COc1ccc(NC(=O)C(NS(=O)(=O)c2cccc3nsnc23)C(C)C)cc1OC (stereo not given)	0	-2	-5	-2	1
CCCN1C2CCCC1CC(NC(=O)c1ccccc1OC)C2 (stereo not given)	0	-3	-3	-4	20
NC[C@@H]1O[C@H](C23CC4CC(CC(C4)C2)C3)Cc2c1ccc(O)c2O	0	118*	3	-5	-78*
COc1ccccc1N1CCN(S(=O)(=O)c2c(C)sc3ncn(CC(=O)Nc4ccc(C(F)(F)F)cc4)c(=O)c23)CC1	0	-1	0	0	5
O=C(N/N=C/c1ccc(O)cc1)c1cc(-c2ccccc2)nc2ccccc12	0	1	13	-3	5
COc1cc(Cl)c(C)cc1NC(=O)CSc1cc(=O)n(C)c2cc(Cl)ccc12	0	-1	2	9	-11
Cc1cccc(NC(=O)CSc2nc(C)c(Cc3ccccc3)c(=O)[nH]2)c1C	-1	1	-4	-6	-31*!
Cc1ccc(S(=O)(=O)NC2CC(=O)N(c3ccc4c(c3)OCCO4)C2)cc1 (stereo not given)	0	2	3	-2	5
Cc1ccc(CC(NC(=O)c2ccccc2)C(=O)NCC(=O)O)cc1 (stereo not given)	0	0	35*	5	-2
O=C(CSc1nc2ccccc2c(=O)n1-c1ccc(F)c(Cl)c1)Nc1cccc(S(=O)(=O)N2CCOCC2)c1	2	5	-4	-3	-11
O=C(c1cccc(Cl)c1)n1nc(-c2cccnc2)nc1NCc1ccccc1	0	-2	4	-1	2
COc1ccc(CCNC(=O)Cc2ccc([N+](=O)[O-])cc2)cc1OC	0	2	14	-2	12
SMILES	TRHR agonist	D1 ag	TRHR PAM	D1 PAM	D1 antagonist
Cc1cc(C)c2c(=O)cc(C(=O)Nc3sc4c(c3C(=O)NCC3CCCO3)CCCC4)oc2c1 (stereo not given)	0	-1	2	0	-16
Cc1cc2[nH]c(=O)c3ccccc3n2n1	1	2	-5	-7	-72*
CCOc1ccc(NC(=O)NC23CC4CC(CC(C4)C2)C3)cc1	1	13	9	-6	-31*
COc1ccccc1C(=O)Nc1ccc(S(=O)(=O)NC2=NCCCCC2)cc1	0	3	1	-12	-58*
Cc1sc2ncnc(Sc3ccccc3C(=O)O)c2c1C	0	5	35*	1	-7
Cc1c(Cl)ccc2sc(N3CCN(C(=O)CS(=O)(=O)c4ccccc4)CC3)nc12	0	49*	1	-4	.
CCOC(=O)C1CCN(C(=O)Cn2nc(CC)n3c(cc4occc43)c2=O)CC1	0	5	-7	2	-33*
Cc1ccc(S(=O)(=O)N(C)CCCC(=O)Nc2ccc(C)cc2C)cc1	0	18	2	-2	-52*
Cc1c(NS(=O)(=O)c2cccc([N+](=O)[O-])c2)c(=O)n(-c2ccccc2)n1C	0	0	3	-3	2
Nc1nc(CN2CCN(c3ccccc3F)CC2)nc(Nc2ccccc2)n1	0	1	0	1	-3
CC(C)NS(=O)(=O)c1ccc(Oc2ncc(C(F)(F)F)cc2Cl)cc1	1	22	-2	-7	-26
OCCNCC(O)CN1c2ccccc2Sc2ccccc21 (stereo not given)	2	7	-3	-11	-31*
CC(CNC(=O)c1cc(-c2ccccc2)n[nH]1)c1ccccc1 (stereo not given)	0	0	-2	-3	-51*
CC(=O)NS(=O)(=O)c1ccc(NC(=O)c2cccc(S(=O)(=O)N3CCc4ccccc43)c2)cc1	0	3	5	-2	9
Fc1ccc(N2CCN(c3nnnn3-c3ccccc3)CC2)cc1	0	0	2	3	-40*
CCOc1ccc(C(=O)CCC(=O)Nc2ccc(C)c(S(=O)(=O)N3CCCCC3)c2)cc1	-1	3	14	-3	2
CCN(CC)c1ccc(S(=O)(=O)N2CCOCC2)cc1NC(=O)CN1C(=O)NC2(CCCC2)C1=O	0	1	-9	-6	-10
CCOc1ccc(NS(=O)(=O)c2ccc(NC(=S)NC(=O)C(C)C)cc2)cc1	2	32*	9	-4	10
COc1ccc(Cl)cc1NC(=O)Nc1cn(C)nc1C	0	17	2	-5	-61*
Cc1ccc(NC(=O)N2CCc3c([nH]c4ccccc34)C2c2ccccc2F)c(Cl)c1 (stereo not given)	0	5	5	-1	-6
Cc1ccccc1CN1CCC(CNc2ncnc3onc(-c4ccc(F)cc4)c23)CC1	-2	2	36*	6	19
COc1ccc(CN(Cc2ccco2)C(=O)c2ccccc2F)cc1	-1	1	-3	3	6
CN(C)C(=O)c1ccc(NC(=O)c2cc(-c3ccco3)nc3ccccc23)cc1	0	4	1	3	12
